ELG1 genotox = inducers of genotoxicity in HEK293T ELG1-luciferase cells | HEK293T ELG1-luciferase reporter, luminescence, 16 h | Potency, µM (doses to about 46 µM), for inactives: at the highest dose activity change, positive = activation, most hits filed as activators | actives 1.3% (n = 330,000); further: % of control where 0% means no effect; nearly all actives have a fitted effect of over 60% in size
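Quantitative HTS format in 1536-well plates. HEK293T ELG1-luciferase reporter cells receive test compound and are incubated 16 hr at 37 °C, 5% CO2; ONE-Glo added, 30 min room temperature, then luminescence read.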
NPC1 promoter act = NPC1 promoter activation. Huh7 NPC1 promoter luciferase reporter, 24 h. Potency, µM (series often up to 9.22 µM), for the others: at the highest dose activation, usual class: activators. actives 2.4% (n = 320,000); further: % of control where 0% means no effect; nearly all actives have a fitted effect of over 60% in size
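NPC1 promoter–luciferase Huh7 cells; 24 h compound; luminescence.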
SMN2 splice enh = SMN2 splice variant enhancement; HEK293 SMN2-luciferase splicing reporter, luminescence, 30-36 h; Potency, µM (top dose mostly 46.1 µM), for the others: at the highest dose activity change, positive = activation, actives largely listed as activators; actives 2.8% (n = 210,000); AID 1458; further: % of control where 0% means no effect; nearly all actives have a fitted effect of over 55% in size
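qHTS luciferase splicing reporter: luminescence rises when SMN2 exon 7 is included in transfected HEK293 cells. Compound exposure lasted 30-36 h at 37C, with 4.5 mM final sodium butyrate as control, followed by a ONE-Glo read.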
FLuc modulator = counter-screen for miR-21 project: firefly luciferase inhibitors or activators | Potency, µM (highest dose often 57.5 µM), inactives show at the top dose activity change, negative = inhibition, hits mostly inhibitors | AID 588342 | actives 6.9% (n = 360,000) | P08659 | purified FLuc, Km substrates, luminescence inhibition;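 further: plate controls were vehicle for no effect and reference inhibitor for full effect; nearly all actives have a fitted effect of over 55% in size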
Target sequence (P08659 whole entry, looked up): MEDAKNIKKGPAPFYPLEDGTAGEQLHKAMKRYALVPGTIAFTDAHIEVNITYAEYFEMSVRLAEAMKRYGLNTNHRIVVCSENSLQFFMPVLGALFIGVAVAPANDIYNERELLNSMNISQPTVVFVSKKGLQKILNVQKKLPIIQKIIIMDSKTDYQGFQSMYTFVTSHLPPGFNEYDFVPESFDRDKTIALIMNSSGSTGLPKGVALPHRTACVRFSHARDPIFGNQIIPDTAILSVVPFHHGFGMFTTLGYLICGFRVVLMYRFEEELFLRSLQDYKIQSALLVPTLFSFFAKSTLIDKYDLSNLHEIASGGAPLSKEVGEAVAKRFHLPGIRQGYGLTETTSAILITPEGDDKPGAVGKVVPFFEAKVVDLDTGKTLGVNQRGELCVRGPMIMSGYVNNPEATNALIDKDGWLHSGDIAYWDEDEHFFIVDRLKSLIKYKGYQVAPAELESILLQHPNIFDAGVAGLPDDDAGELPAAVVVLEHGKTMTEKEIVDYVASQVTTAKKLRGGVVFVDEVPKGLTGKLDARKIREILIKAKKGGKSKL
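Purified P. pyralis luciferase (10nM final) with 10uM D-luciferin and 10uM ATP (Km levels) in 50mM Tris acetate pH 7.5, 10mM Mg acetate, 0.01% Tween-20, 0.05% BSA; qHTS 6-point titration, ~60 µM downward; luminescence read.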
KinaseGlo FLuc = counter-screen: inhibitors of Kinase-Glo firefly luciferase; Q27757; Kinase-Glo luciferase, ATP luminescence, 8 min; Potency, µM (series often up to 38.3 µM), for inactives: at the highest dose activity change, negative = inhibition, most hits filed as inhibitors; actives 0.28% (n = 200,000); AID 1379; further: on the % scale 0 is the no-effect control and ±100 the full control effect; nearly all actives have a fitted effect of over 60% in size
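Luminescence was the read-out, taken after 8-minute incubation at ambient temperature. Luciferase turned over luciferin with 10 uM ATP in imidazole pH 7.2 buffer containing KCl, MgCl2, Tween 20 and BSA.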
Rab9 promoter act = activators of Rab9 promoter; Huh7 Rab9 promoter-luciferase reporter, luminescence, 24 h; Potency, µM (doses to about 9.22 µM), for the others: top-dose activation, negative = inhibition, hits mostly activators; actives 2.8% (n = 320,000); further: % of control where 0% means no effect; nearly all actives have a fitted effect of over 60% in size
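Rab9 promoter-driven luciferase in stably transfected Huh7 cells; 1500 cells/well rested 2 h, exposed to compound in DMSO for 24 h at 37 °C, 5% CO2. Luminescence read 10 min after adding luciferase reagent at ambient temperature.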
* = called active by the depositor; ? = inconclusive; / = not tested or not shown; [ ] = dose if it differs, or a comment. An excerpt weighted towards active compounds, which were near 7.5% of everything screened. The call rests on the fitted dose curve; in most records, active means well fitted curve in the direction sought with a large enough effect; inconclusive means small, poorly fitted or top-dose-only effect, or another doubt; inactive means no such curve, though single readings can be large; an effect the other way counts as inactive or inconclusive. Potency means the concentration at half of the fitted maximal effect.

SMILES	ELG1 genotox	NPC1 promoter act	SMN2 splice enh	FLuc modulator	KinaseGlo FLuc	Rab9 promoter act
COc1cccc(C(C(=O)NC2CCCC2)N(C(=O)c2ccco2)c2ccc(-n3cnnn3)c(C)c2)c1OC (stereo unspecified)	1.3%	-1.0%	/	2.4%	-1.1%	-5.6%
CCOC(=O)c1c(NC(=O)c2cc3ccccc3c(=O)o2)sc2c1CCC(C)C2 (stereo unspecified)	/	/	/	3.1%	/	/
O=c1cc(/N=C/c2coc3c(ccc4ccccc43)c2=O)[nH]c(=S)[nH]1	-2.7%	1.4%	-0.7%	?	-2.0%	-7.9%
Cc1ccc(-c2nc3ccccn3c2Nc2ccc3c(c2)OCO3)cc1	/	/	-6.4%	?	/	/
O=C(Nc1ccsc1C(=O)O)c1cccc(C(F)(F)F)c1	16.4µM*	3.16µM*	/	9.53µM*	/	?
O=C(c1cnccn1)N1CCC2(CCCN(c3ccc(-c4ccccc4)cc3)C2)CC1	/	/	3.98µM*	/	-4.3%	/
COc1cccc(NC(=O)CCc2c(C)nc3ncnn3c2C)c1	/	/	5.0%	3.7%	/	/
CC1CCCCC1NC(=O)CSc1nnc(COc2ccccc2Cl)o1 (stereo unspecified)	0.9%	2.6%	6.5%	21.3µM*	-0.9%	3.2%
Cc1c(C#N)c(O)n(C)c(=O)c1N=Nc1ccc(S(N)(=O)=O)cc1	12.0%	16.7%	-30.7%	?	3.5%	20.3%
Cc1cc2ccccc2n1-c1ccc(C(=O)N2CCC(C(=O)NCc3ccc(F)cc3)CC2)s1	/	/	/	-12.6%	/	/
COc1ccc(OCc2cc(C(=O)NCc3nc(C)cs3)no2)c(Cl)c1	?	?	/	13.5µM*	/	?
CC(C)(C)C(=O)Nc1ccc(NC(=O)c2ccco2)nc1	?	-34.4%	/	0.169µM*	/	-39.4%
CCOC(=O)c1cnc(-n2nc(C)cc2C)nc1NC1CCCC1	-8.6%	-7.0%	/	-1.4%	/	-13.0%
CCc1nnc(NC(=O)CSc2nc3c(cc2C#N)CCC3)s1	?	2.82µM*	12.6µM*	0.849µM*	2.2%	2.24µM*
COc1cc2cc(C#N)c(SCC(=O)N3CCOCC3)nc2cc1OC	8.6%	14.4%	12.6µM*	-1.3%	1.4%	4.4%
Cc1ccc([N+](=O)[O-])cc1S(=O)(=O)Nc1ccc(-c2ccc(N3CCCC3)nn2)cc1	5.9%	11.3%	/	?	/	2.2%
CS(=O)(=O)Oc1ccc2c(c1)O/C(=C\C=C\c1ccccc1)C2=O	0.6%	7.4%	/	7.57µM*	/	-1.2%
CC[C@@H](C)[C@H](NC(=O)Cc1c(C)c2c(cc(C)c3c(C)coc32)oc1=O)C(=O)O	2.5%	-11.8%	/	?	/	-2.4%[1.84 µM]
COc1nc(-c2ccc(C)cc2)ccc1-c1noc(-c2ccco2)n1	?	?	-7.5%	19µM*	-0.6%	?
COc1ccc2c(Cl)c(C(=O)NCC3CCCO3)sc2c1Cl (stereo unspecified)	2.0%	4.0%	/	-8.9%	2.1%	22.4%
C/C(=N\NC(=O)c1cc2c(s1)CCC(C)C2)c1ccncc1 (stereo unspecified)	7.5%	3.3%	26.6%	9.53µM*	-1.3%	13.0%
O=C(Nc1cccc(C(F)(F)F)c1)c1cc(-c2ccco2)on1	7.0%	1.1%	/	?	/	2.9%
CCOc1ccc(-c2nc(-c3cccnc3)no2)cc1	?	0.631µM*	1µM*	0.953µM*	-11.3%	0.562µM*
COc1ccc(N2CC(NC(=O)NCCC(C)C)CC2=O)cc1 (stereo unspecified)	1.0%	-1.0%	?	0.2%	-1.7%	0.7%
CCc1ccc(NC(=O)c2cnc3scc(C)n3c2=O)cc1	18.4µM*	?	8.91µM*	?	-2.7%	4.47µM*
SMILES	ELG1 genotox	NPC1 promoter act	SMN2 splice enh	FLuc modulator	KinaseGlo FLuc	Rab9 promoter act
Cc1[nH]c2ccccc2c1/C=N/Nc1nc(Nc2ccc(F)cc2)nc(N2CCOCC2)n1	-9.6%	0.8%	-13.0%	16.9µM*	1.1%	-1.0%
O=C(O)c1ccc(/C=N/N2CCN(c3ccccc3)CC2)cc1	15.2%	1.12µM*	/	4.26µM*	/	1.41µM*
CCc1ccccc1NC(=O)C1CCN(S(=O)(=O)c2ccc3[nH]c(=O)ccc3c2)CC1	/	/	/	-2.9%	/	/
CC(=O)Nc1nnc(COc2ccc(Cl)cc2)s1	14.6µM*	3.16µM*	11.2µM*	15.1µM*	3.8%	3.55µM*
NS(=O)(=O)c1ccc(CCNC(=O)c2cc(-c3ccc(Br)cc3)nc3ccccc23)cc1	-9.0%	-8.3%	11.2%	?	-2.2%	-1.0%
CC(=O)Nc1sc2c(c1C(N)=O)CCC2	-3.0%	1.5%	2.7%	1.4%	-0.3%	0.5%
Cc1cc(=O)[nH]c(SCC(=O)N2CCN(C(=O)c3ccco3)CC2)n1	-1.0%	/	/	/	/	/
Cc1ccccc1CN(c1ccc(C(=O)Nc2ccccc2C(=O)NCc2ccco2)cc1)S(C)(=O)=O	-4.6%	1.6%	?	-2.6%	-2.5%	-4.3%
CC(C)c1ccc(Nc2nnc(SCC(=O)Nc3ncc(S(=O)(=O)c4ccc([N+](=O)[O-])cc4)s3)s2)cc1	?	2.82µM*	22.4µM*	0.849µM*	2.0%	1.41µM*
Cc1ccc2[nH]c(=O)c(CN(Cc3ccccc3)C(=S)NCCCN(C)C)cc2c1	0.731µM*	0.316µM*	/	0.757µM*	12.6µM*	0.316µM*
COc1cc(-c2nc3cnccn3c2Nc2ccc(C)cc2)ccc1O	13µM*	1.1%	17.8µM*	-8.9%	19.1%	-2.6%
O=C1N/C(=C/c2ccc(N3CCCC3)cc2)C(=O)N1c1ccccc1	14.4%	23.3%	27.0%	?	-0.3%	24.6%
CCOC(=O)c1sc2nc(NC(=O)C3CC3)sc2c1C	?	?	5.0%	-15.1%	1.0%	?
Cc1cc2oc(=O)c(CC(=O)NCCCO)c(C)c2c2occ(C(C)(C)C)c12	-0.9%	16.0%	/	10.7µM*	/	-0.4%
O=C1c2ccccc2C(=O)N1CSc1nnc(Nc2ccccc2F)s1	14.0%	3.6%	6.31µM*	1.5%	1.3%	8.6%
CC(=NC1CCCCC1)C1=C(O)c2ccccc2C1=O	?	2.82µM*	15.8µM*	3.38µM*	-3.2%	2.82µM*
O=C(CN1C(=O)CSc2ncccc21)Nc1ccccc1F	5.5%	-3.8%	/	2.4%	/	-3.6%
Cc1cc(C)c2c(=O)cc(CSc3nnc(-c4ccccc4)n3C)[nH]c2c1	/	/	/	-0.6%	/	/
CC(C)c1ccc(/C=C/C(=O)NCc2ccc(S(N)(=O)=O)cc2)cc1	0.7%	-2.4%	-30.6%	13.5µM*	-0.1%	18.1%
CCC(C)Sc1ccc(-c2nc3ccc(C)cn3c2NCc2ccccc2)cc1OC (stereo unspecified)	-6.9%	-6.6%	/	15.1µM*	/	-3.1%
O=C(Nc1nc(-c2ccccc2)cs1)NC1CCCCC1	23.1µM*	17.3%	-27.5%	?	-1.8%	20.4%
Brc1ccc(/C=N/Nc2ncnc3c2cnn3Cc2ccccc2)cc1	1.6%	-3.8%	2.5%	-2.3%	2.1%	-7.0%
O=C(C[n+]1ccc(/C=N/O)cc1)N1CCCCC1	-3.9%	-2.5%	/	4.7%	/	-4.9%
CCCc1nc2c(sc3nc4c(cc32)COC(C)(C)C4)c(=O)n1CCN(CC)CC	1.6%	-3.9%	-17.3%	-2.2%	-0.6%	1.6%

Screening data: PubChem, National Center for Advancing Translational Sciences (NCATS)
